# Substitutions are numbered along the chain they refer to; changes in the protein carry UniProt numbers. In all, about 16,000 sequences were measured (“ka relative to ugcaugu”: median about 0.0091, highest 2% from about 0.032 on). The list comes from a sample in which the highest values are over-represented; it also holds similar and randomly drawn sequences.
# T1: RBFOX1 RRM (Homo sapiens, UniProt Q9NWB1 109-208)
# T1 sequence: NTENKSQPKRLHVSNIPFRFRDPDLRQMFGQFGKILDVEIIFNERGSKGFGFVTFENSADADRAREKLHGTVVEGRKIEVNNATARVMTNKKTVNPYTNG
# B1: UCCGGCA (DNA:RNA)
# RNA: GGGAGACCGGAAUUCAGAUUGUCCUCCGGCAUUAAAUCCCGUCGUAGCCACCA
# DNA 1: CAATCTGAATTCCGGTCTCCC
# DNA 2: TGGTGGCTACGACGGGATT
# B2: ACUUCCC (DNA:RNA)
# RNA: B1 RNA with U25A, C27U, G28U, G29C, A31C
# DNA 1: CAATCTGAATTCCGGTCTCCC
# DNA 2: TGGTGGCTACGACGGGATT
# B3: ACGCCGU (DNA:RNA)
# RNA: B1 RNA with U25A, C27G, G28C, G29C, C30G, A31U
# DNA 1: CAATCTGAATTCCGGTCTCCC
# DNA 2: TGGTGGCTACGACGGGATT
# B4: UGCCAAA (DNA:RNA)
# RNA: B1 RNA with C26G, G28C, G29A, C30A
# DNA 1: CAATCTGAATTCCGGTCTCCC
# DNA 2: TGGTGGCTACGACGGGATT
# B5: GAGCAUC (DNA:RNA)
# RNA: GGGAGACCGGAAUUCAGAUUGUCCGAGCAUCUUAAAUCCCGUCGUAGCCACCA
# DNA 1: CAATCTGAATTCCGGTCTCCC
# DNA 2: TGGTGGCTACGACGGGATT
# B6: GAGAGCA (DNA:RNA)
# RNA: B5 RNA with C28A, A29G, U30C, C31A
# DNA 1: CAATCTGAATTCCGGTCTCCC
# DNA 2: TGGTGGCTACGACGGGATT
# B7: GAGCAUG (DNA:RNA)
# RNA: B5 RNA with C31G
# DNA 1: CAATCTGAATTCCGGTCTCCC
# DNA 2: TGGTGGCTACGACGGGATT
# B8: GAGCACG (DNA:RNA)
# RNA: B5 RNA with U30C, C31G
# DNA 1: CAATCTGAATTCCGGTCTCCC
# DNA 2: TGGTGGCTACGACGGGATT
# B9: GAGCAGA (DNA:RNA)
# RNA: B5 RNA with U30G, C31A
# DNA 1: CAATCTGAATTCCGGTCTCCC
# DNA 2: TGGTGGCTACGACGGGATT
# B10: GAGCACC (DNA:RNA)
# RNA: B5 RNA with U30C
# DNA 1: CAATCTGAATTCCGGTCTCCC
# DNA 2: TGGTGGCTACGACGGGATT
# B11: UUGCUAA (DNA:RNA)
# RNA: B5 RNA with G25U, A26U, A29U, U30A, C31A
# DNA 1: CAATCTGAATTCCGGTCTCCC
# DNA 2: TGGTGGCTACGACGGGATT
# B12: CGACAAG (DNA:RNA)
# RNA: B5 RNA with G25C, A26G, G27A, U30A, C31G
# DNA 1: CAATCTGAATTCCGGTCTCCC
# DNA 2: TGGTGGCTACGACGGGATT
# B13: CCAUGCU (DNA:RNA)
# RNA: B1 RNA with U25C, C27A, G28U, A31U
# DNA 1: CAATCTGAATTCCGGTCTCCC
# DNA 2: TGGTGGCTACGACGGGATT
# B14: AUGCAUA (DNA:RNA)
# RNA: B5 RNA with G25A, A26U, C31A
# DNA 1: CAATCTGAATTCCGGTCTCCC
# DNA 2: TGGTGGCTACGACGGGATT
# B15: AUGCACC (DNA:RNA)
# RNA: B5 RNA with G25A, A26U, U30C
# DNA 1: CAATCTGAATTCCGGTCTCCC
# DNA 2: TGGTGGCTACGACGGGATT
# B16: UACCACG (DNA:RNA)
# RNA: B5 RNA with G25U, G27C, U30C, C31G
# DNA 1: CAATCTGAATTCCGGTCTCCC
# DNA 2: TGGTGGCTACGACGGGATT
# B17: AUGCAUG (DNA:RNA)
# RNA: B5 RNA with G25A, A26U, C31G
# DNA 1: CAATCTGAATTCCGGTCTCCC
# DNA 2: TGGTGGCTACGACGGGATT
# B18: UUGCACG (DNA:RNA)
# RNA: B5 RNA with G25U, A26U, U30C, C31G
# DNA 1: CAATCTGAATTCCGGTCTCCC
# DNA 2: TGGTGGCTACGACGGGATT
# B19: AUGCAUC (DNA:RNA)
# RNA: B5 RNA with G25A, A26U
# DNA 1: CAATCTGAATTCCGGTCTCCC
# DNA 2: TGGTGGCTACGACGGGATT
# B20: UUGCACC (DNA:RNA)
# RNA: B5 RNA with G25U, A26U, U30C
# DNA 1: CAATCTGAATTCCGGTCTCCC
# DNA 2: TGGTGGCTACGACGGGATT
# B21: AUGCACG (DNA:RNA)
# RNA: B5 RNA with G25A, A26U, U30C, C31G
# DNA 1: CAATCTGAATTCCGGTCTCCC
# DNA 2: TGGTGGCTACGACGGGATT
# B22: UAGCACC (DNA:RNA)
# RNA: B5 RNA with G25U, U30C
# DNA 1: CAATCTGAATTCCGGTCTCCC
# DNA 2: TGGTGGCTACGACGGGATT
# B23: UUGCAGA (DNA:RNA)
# RNA: B5 RNA with G25U, A26U, U30G, C31A
# DNA 1: CAATCTGAATTCCGGTCTCCC
# DNA 2: TGGTGGCTACGACGGGATT
# B24: AUCCACG (DNA:RNA)
# RNA: B5 RNA with G25A, A26U, G27C, U30C, C31G
# DNA 1: CAATCTGAATTCCGGTCTCCC
# DNA 2: TGGTGGCTACGACGGGATT
# B25: UAGCACG (DNA:RNA)
# RNA: B5 RNA with G25U, U30C, C31G
# DNA 1: CAATCTGAATTCCGGTCTCCC
# DNA 2: TGGTGGCTACGACGGGATT
# B26: GUCCCAA (DNA:RNA)
# RNA: B5 RNA with A26U, G27C, A29C, U30A, C31A
# DNA 1: CAATCTGAATTCCGGTCTCCC
# DNA 2: TGGTGGCTACGACGGGATT
# B27: CAUUACG (DNA:RNA)
# RNA: B5 RNA with G25C, G27U, C28U, U30C, C31G
# DNA 1: CAATCTGAATTCCGGTCTCCC
# DNA 2: TGGTGGCTACGACGGGATT
# B28: UCACUCG (DNA:RNA)
# RNA: B1 RNA with C27A, G28C, G29U, A31G
# DNA 1: CAATCTGAATTCCGGTCTCCC
# DNA 2: TGGTGGCTACGACGGGATT
# B29: GUGCACG (DNA:RNA)
# RNA: B5 RNA with A26U, U30C, C31G
# DNA 1: CAATCTGAATTCCGGTCTCCC
# DNA 2: TGGTGGCTACGACGGGATT
# B30: ACGUGCG (DNA:RNA)
# RNA: B1 RNA with U25A, C27G, G28U, A31G
# DNA 1: CAATCTGAATTCCGGTCTCCC
# DNA 2: TGGTGGCTACGACGGGATT
# B31: GUGCACC (DNA:RNA)
# RNA: B5 RNA with A26U, U30C
# DNA 1: CAATCTGAATTCCGGTCTCCC
# DNA 2: TGGTGGCTACGACGGGATT
# B32: AGGUCUC (DNA:RNA)
# RNA: B5 RNA with G25A, A26G, C28U, A29C
# DNA 1: CAATCTGAATTCCGGTCTCCC
# DNA 2: TGGTGGCTACGACGGGATT
# Molecular target: T1, RBFOX1 RRM
# Experiment: EMSA; HiTS-Eq, 1 nM pool, 10 min; buffer printed only for the single-RNA assays: 10 mM Tris pH 7.5, 150 mM NaCl, 3.4 mM EDTA, 0.001% NP-40, 30 C
# Conditions: tags: His6 N-terminal (pET28a); label: 5' 32P
# Method in brief: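 Purified RbFox RRM, wild type or mutant, was incubated for 10 min in 50 µL with 1 nM of a 5′-radiolabelled RNA pool carrying 7 randomized nucleotides, whose flanks were annealed to DNA oligonucleotides, over a series of increasing protein concentrations. Unbound RNA was resolved on 8% native PAGE, cut out, reverse-transcribed, barcoded by PCR and sequenced on an Illumina HiSeq 2500. Relative association constants were derived from changes in read counts for each RNA species versus the control reaction and normalised to the cognate motif.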
row,Binder,binding signal
1,B1,0.0141 KA relative to UGCAUGU
2,B2,0.00296 KA relative to UGCAUGU
3,B3,0.00555 KA relative to UGCAUGU
4,B4,0.0103 KA relative to UGCAUGU
5,B5,0.018 KA relative to UGCAUGU
6,B6,0.0187 KA relative to UGCAUGU
7,B7,0.713 KA relative to UGCAUGU
8,B8,0.0394 KA relative to UGCAUGU
9,B9,0.0147 KA relative to UGCAUGU
10,B10,0.00895 KA relative to UGCAUGU
11,B11,0.00861 KA relative to UGCAUGU
12,B12,0.00637 KA relative to UGCAUGU
13,B13,0.00802 KA relative to UGCAUGU
14,B14,0.00891 KA relative to UGCAUGU
15,B15,0.0115 KA relative to UGCAUGU
16,B16,0.00532 KA relative to UGCAUGU

row,Binder,binding signal
1,B17,0.911 KA relative to UGCAUGU
2,B18,0.692 KA relative to UGCAUGU
3,B19,0.015 KA relative to UGCAUGU
4,B20,0.0149 KA relative to UGCAUGU
5,B21,0.361 KA relative to UGCAUGU
6,B22,0.0118 KA relative to UGCAUGU
7,B23,0.018 KA relative to UGCAUGU
8,B24,0.0022 KA relative to UGCAUGU
9,B25,0.0464 KA relative to UGCAUGU
10,B26,0.00597 KA relative to UGCAUGU
11,B27,0.00857 KA relative to UGCAUGU
12,B28,0.00518 KA relative to UGCAUGU
13,B29,0.62 KA relative to UGCAUGU
14,B30,0.0166 KA relative to UGCAUGU
15,B31,0.0178 KA relative to UGCAUGU
16,B32,0.0131 KA relative to UGCAUGU
